The text below walks through data of PubChem BioAssay AID1851 (National Center for Advancing Translational Sciences (NCATS), 2009).

Out of some 16,000 compounds screened, about 5,800 (36%) were called active. Roughly 23% stayed inconclusive and do not appear here. Some of the results follow. A number with no mark means an inactive call. Calls follow the shape of the dose curve; as a rule, active = well fitted curve in the direction sought with a large enough effect; inconclusive = small, poorly fitted or top-dose-only effect, or effect the other way; inactive = no such curve, though single readings can be large or run the other way.
% is scaled to controls: 0 for no effect and ±100 for the full control effect.

The target of the experiment is Cytochrome P450 2C19 (Homo sapiens) (UniProt P33261). As to the kind of experiment: Cytochrome panel assay with activity outcomes. Conditions: recombinant CYP, pro-luciferin dealkylation, luminescence, p450-cyp2c19; series mostly up to 57.1 µM.
Chain of Cytochrome P450 2C19 (Homo sapiens) (P33261 whole entry, looked up): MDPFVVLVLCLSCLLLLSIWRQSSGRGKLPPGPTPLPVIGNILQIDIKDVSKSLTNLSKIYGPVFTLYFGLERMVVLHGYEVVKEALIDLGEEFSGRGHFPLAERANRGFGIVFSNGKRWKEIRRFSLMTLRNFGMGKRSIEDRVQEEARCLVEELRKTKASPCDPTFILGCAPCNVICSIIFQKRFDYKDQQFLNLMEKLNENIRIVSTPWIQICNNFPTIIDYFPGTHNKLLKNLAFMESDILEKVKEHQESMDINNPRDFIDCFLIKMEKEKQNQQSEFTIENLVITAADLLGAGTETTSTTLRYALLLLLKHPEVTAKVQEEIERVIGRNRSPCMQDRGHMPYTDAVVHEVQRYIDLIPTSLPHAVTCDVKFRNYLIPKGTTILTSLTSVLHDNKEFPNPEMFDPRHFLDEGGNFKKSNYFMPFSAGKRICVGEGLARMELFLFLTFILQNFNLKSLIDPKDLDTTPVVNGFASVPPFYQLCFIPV
The term AC50 denotes the concentration giving half of the maximal activity seen. For the compound `COc1cccc(-c2cncnc2N(C)Cc2ccco2)c1`, the half-maximal activity concentration (AC50) was 7.94 µM (active). For the compound `CC(C)NCCCOc1ccc(Cl)cc1Br`, the AC50 is 8.91 µM (active). Regarding `CSc1ncnc2c1ncn2[C@@H]1O[C@@H](CO)[C@H](O)O[C@@H]1O`, the activity, negative = inhibition is 41% [at 11.4 µM].

As to `Cc1cc(=O)[nH]c2c1c(C)nn2C1CCOC(C)(C)C1` (stereo not given), the AC50 result is “inactive”.

Regarding `COc1ccc2[nH]cc(CCNc3ccnc(-c4ccccc4C)n3)c2c1`, the AC50 was 2.51 µM (active). `Cn1c(=O)c2c(ncn2CN2CCN(Cn3cnc4c3c(=O)n(C)c(=O)n4C)CC2)n(C)c1=O`: the activity, negative = inhibition is -11.6% [at 11.4 µM].

Consider `CC1=NNC(=O)C1CCC(=O)N/N=C\c1ccccc1[N+](=O)[O-]` (stereo not given), for which the AC50 result was “inactive”. For the compound `O=C1c2ccccc2N[C@H](c2cc(Cl)cc(Cl)c2O)N1CCc1ccccn1`, the half-maximal activity concentration (AC50) was 3.98 µM (active). Still for that read-out and setting: the result for `O=C(CCc1nc(-c2ccccc2)c(-c2ccccc2)o1)OCc1ccc(Cl)cc1` reads 6.31 µM (active). Consider `COc1ccc(N(C)C(=O)c2ccc3nc(-c4ccccc4)c(-c4ccccc4)nc3c2)cc1`, for which the AC50 is 8.91 µM (active). With `COCCNc1ncnc2ccc(-c3ccoc3)cc12`, the AC50 result is “inactive”.

On to `O=C(CSCc1ccccc1Cl)NN1C(=O)c2ccccc2C1=O`, for which the AC50 is 10 µM (active). For the compound `Cc1ccccc1-c1cc(N(C)Cc2ccco2)ncn1`, the AC50 is 6.31 µM (active). For the compound `CCNc1ncc2nc(-c3ccc(F)cc3)c(=O)n(-c3ccc(OC)cc3)c2n1`, the AC50 result is “inactive”. With `O=S(=O)(N/N=C\C=C\c1ccccc1)c1ccc(Br)cc1`, the AC50 was 2 µM (active). As to `O=C(O)c1cccc(N2CCCC2=O)c1`, the half-maximal activity concentration (AC50) was 31.6 µM (active). Take `CCNc1ncc2nc(C)c(=O)n(C[C@H]3CCCO3)c2n1`: the AC50 entry was “inactive”. Consider `O=C(NCCCc1ccccc1)c1cccs1`, for which the AC50 was 2.51 µM (active). `O=C(c1cccc(F)c1)N1CCC2(CC1)CCN(C(c1ccccc1)c1ccccc1)CC2`: the AC50 entry was “inactive”. In the case of `COc1ccccc1CN1CCC2(CC1)CCN(C(C)=O)CC2`, the AC50 result is “inactive”.

As for `C=N[C@H](C(=O)N[C@@H]1C(=O)N2[C@@H]1SC(C)(C)[C@@H]2C(=O)O)c1ccccc1`, the AC50 entry is “inactive”. Turning to `O=C(CCn1c(=O)[nH]c2ccsc2c1=O)Nc1ccc(F)c(F)c1`, the AC50 entry is “inactive”.

For `OC[C@@H]1O[C@@H](n2cnc3c(NC4CCCC4)ncnc32)[C@H](O)[C@H]1O`, the AC50 entry is “inactive”. `CCOC(=O)COc1c(C=O)cc(Br)cc1OC`: the concentration at half-maximal activity (AC50) is 6.31 µM (active). On the same count and under the same terms, the result for `CCOC(=O)c1oc2nc(CC(C)C)c3c(c2c1N)CCC3` reads 11.2 µM (active); that for `CN1CCN(c2ncc3nc(CCc4ccccc4)c(=O)n(C)c3n2)CC1`, “inactive”; that for `CCOc1ccc(NC(=O)c2oc3ccccc3c2NC(=O)CC)cc1`, 2.24 µM (active). Turning to `Cc1ccc(OCC(=O)Nc2ccccc2-c2ccccc2)cc1`, the concentration at half-maximal activity (AC50) is 3.55 µM (active).

As to `Cc1ccc(OCC(=O)Nc2ccccc2N2CCOCC2)c(C)c1`, the half-maximal activity concentration (AC50) was 3.98 µM (active).

Take `COc1ccc(N2CCN(C(=O)CSc3nnc4c5cc(C)ccc5n(C)c4n3)CC2)cc1`: the AC50 was 1 µM (active). On to `C#CCCCO/N=C1/C[C@@H](O)[C@@H](O)[C@@H]2[C@@H]3C(=O)N(C[C@@H]4CCCO4)C(=O)[C@H]3CC[C@@H]12`, for which the activity, negative = inhibition is 1.94% [at 11.4 µM]. Regarding `O=C1CN2CCN(CC2)CC(=O)Nc2ccc(cc2)S(=O)(=O)c2ccc(cc2)NC(=O)CN2CCN(CC2)CC(=O)Nc2ccc(cc2)S(=O)(=O)c2ccc(cc2)N1`, the activity, negative = inhibition is -8.07% [at 11.4 µM].

For the compound `CN(C)c1ncc2nc(-c3cccs3)c(=O)n(C[C@H]3CCCO3)c2n1`, the AC50 entry was “inactive”. As for `CCOc1cc(/C=C2\CCC/C(=C\c3cc(Cl)c(O)c(OCC)c3)C2=O)cc(Cl)c1O`, the AC50 was 15.8 µM (active). With `Cc1nc2cnc(Oc3cccc(Cl)c3)nc2n(C[C@H]2CCCO2)c1=O`, the AC50 result is “inactive”. Turning to `C=C[C@H](N)CCC(=O)O`, the AC50 entry was “inactive”.

Turning to `Cc1ccc(NC(=O)NCCCc2ccccc2)cc1`, the half-maximal activity concentration (AC50) is 2.51 µM (active). On to `O=c1cc(-c2ccccc2)oc2cc(O)c(O)c(O)c12`, for which the AC50 entry is “inactive”. In the case of `O=C(OCc1cccc(F)c1)c1ccc2c(c1)-c1ccccc1C2=O`, the concentration at half-maximal activity (AC50) is 11.2 µM (active). As to `O=C(O)CCc1nc(-c2ccccc2-n2cccc2)no1`, the activity, negative = inhibition is -29.3% [at 11.4 µM]. As to `C=CCCCCCCCCC(=O)Nc1c[nH]c(=O)[nH]c1=O`, the AC50 result was “inactive”.

For `Nc1nc(-c2cc(-c3cccc4ccccc34)nc(N)n2)cc(-c2cccc3ccccc23)n1`, the activity, negative = inhibition is 11.9% [at 11.4 µM]. For `Cc1cccc(CNc2ccnc(-c3ccccc3CN(C)C)n2)c1`, the AC50 entry is “inactive”.

On to `N#CC1=C(N)OC2=C(CC/C2=C\c2ccccc2)C1c1ccccc1` (stereo not given), for which the AC50 was 1.58 µM (active). `Cc1nn(-c2ccccc2)c2c1C(c1ccc(O)c(O)c1)N1C(=N2)C(Nc2ccccc2)=Nc2ccccc21` (stereo not given): the concentration at half-maximal activity (AC50) is 3.16 µM (active).

With `CN(C)C(=O)c1ccc(-c2nc(NCc3cccs3)c3ccccc3n2)cc1`, the half-maximal activity concentration (AC50) is 10 µM (active). In the case of `CCN(CC)C(=O)Cn1cc(/C=C(\C#N)C(=O)N2CCN(c3ccccc3)CC2)c2ccccc21`, the AC50 was 2 µM (active). On the same count and under the same terms, in the case of `Cc1cc(Br)ccc1NC(=O)CCSc1ccccc1` it was 1.26 µM (active). `Cc1ccc2[nH]c3c(N4CCc5ccccc5C4)ncnc3c2c1`: the half-maximal activity concentration (AC50) is 1.58 µM (active). On the same count and under the same terms, in the case of `CCCc1ccc(C2C3=C(CC(C)(C)CC3=O)NC3=C2C(=O)c2ccccc23)cc1` (stereo not given) it was 4.47 µM (active).

`O=C(CSc1nnc2c3ccccc3c3ccccc3c2n1)Nc1ccccc1`: the AC50 is 2 µM (active).

`O=C(O)c1cccc2cccc(-c3cccc4cccc(C(=O)O)c34)c12`: the activity, negative = inhibition is -9.27% [at 11.4 µM]. As for `CCOC(=O)C(=CNCC(=O)O)C(=O)OCC`, the AC50 entry is “inactive”. With `CCCC(=O)N1c2ccccc2C(N(C(C)=O)c2ccccc2)CC1C` (stereo not given), the concentration at half-maximal activity (AC50) is 15.8 µM (active).

For `CC(C)C(NC(=O)C1CCCCC1)C(=O)NCc1ccccn1` (stereo not given), the AC50 entry was “inactive”. On to `CC(C)(C)NC(=O)NC(=O)CSc1nnc2ccccn12`, for which the AC50 entry was “inactive”. On to `O=C(NC(=S)Nc1cccc(Cl)c1N1CCCCC1)c1ccco1`, for which the AC50 is 6.31 µM (active). On to `CCN(CC)CCC[C@H](C)Nc1c2ccc(Cl)cc2nc2ccc(OC)cc12`, for which the AC50 entry is “inactive”. `CC(=O)Nc1nc2ccccc2n1Cc1ccccc1`: the half-maximal activity concentration (AC50) was 22.4 µM (active). On the same count and under the same terms, in the case of `Cc1cc(C)nc(NS(=O)(=O)c2ccc(N)cc2)n1` it was “inactive”; in that of `COc1cccc([C@@H]2Oc3ccc(OC)cc3/C(=N/O[C@@H](C)c3cc(-c4c(C)cc(C)cc4C)no3)[C@@H]2O)c1`, 1.58 µM (active). As for `CC(C)CN1CCC2(CC1)CCN(C(=O)c1ccncc1)CC2`, the AC50 result is “inactive”. As to `CC[C@H](CO)NCCN[C@@H](CC)CO`, the activity, negative = inhibition is 22.2% [at 25.6 µM]. For `CN(C)CCCNc1c(C(=O)O)cnc2c1cnn2C`, the AC50 result is “inactive”. As to `Cc1cc(C(=O)OCC(=O)NCCC(C)C)c2ccccc2n1`, the half-maximal activity concentration (AC50) is 14.1 µM (active).
